According to PubChem BioAssay (NCATS):
Inconclusive results are not listed. Active and inactive are the calls of the source. Unless noted, the call rests on the fitted dose curve.

Experiments:
[1] = molecular target: Estrogen receptor (Homo sapiens) (UniProt P03372); experiment: qHTS assay for small molecule antagonists of estrogen receptor alpha signaling (AID 588513; active means well fitted curve in the direction sought with a large enough effect in the signal ratio, with a control signal flat, not every such curve was filed as active; the % refers to the signal ratio; further: on the % scale 0 is the no-effect control and ±100 the full control effect)
Outline: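 Beta-lactamase reporter, antagonist mode, HEK 293 GripTite cells; 0.5nM E2 stimulus, 18 h, 37 C; CCF4 dye 2 h RT; fluorescence. IC50 and efficacy from Hill fits, normalized to E2 and DMSO.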

[2] = molecular target: Estrogen receptor (Homo sapiens) (UniProt P03372); experiment: qHTS assay for small molecule agonists of estrogen receptor alpha signaling (AID 588514);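 further: 0% = vehicle only and 100% = reference agonist; nearly all actives have a fitted effect of over 70% in size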
Outline: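 Efficacy is expressed against 20 nM 17-beta-estradiol (100%) and DMSO basal (0%); EC50 from Hill equation. Assay: beta-lactamase reporter in ER-alpha-UAS-bla HEK 293 cells, 18 h compound incubation, CCF4 detection.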

[3] = molecular target: Androgen receptor (Homo sapiens) (UniProt P10275); experiment: qHTS assay for small molecule agonists of androgen receptor signaling (AID 588515; active means well fitted curve in the direction sought with a large enough effect in the signal ratio, with a control signal flat; the % refers to the signal ratio; further: on the % scale 0 is the no-effect control and ±100 the full control effect); conditions: AR-UAS-bla HEK293, beta-lactamase ratio, agonist 16 h; stronger effect = higher value
Outline: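 Stimulation of an AR-responsive β-lactamase reporter in GripTite HEK293 cells was measured after 16 h compound exposure at 37 °C, via CCF4 fluorescence after 2 h RT. EC50 from Hill fits, normalized to R1881 at 30 nM.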

[4] = molecular target: Androgen receptor (Homo sapiens) (UniProt P10275); experiment: qHTS assay for small molecule antagonists of androgen receptor signaling (AID 588516; active means well fitted curve in the direction sought with a large enough effect in the signal ratio, with a control signal flat, not every such curve was filed as active; the % refers to the signal ratio; further: on the % scale 0 is the no-effect control and ±100 the full control effect)
Outline: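 HEK293 AR-UAS-bla cells, 10% dialyzed FBS medium; cpd titration + R1881 10 nM final, 16 h 37 C; CCF4 2 h RT; FRET ratio; IC50/efficacy via Hill fit.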

[5] = molecular target: Bile acid receptor (Homo sapiens) (UniProt Q96RI1); experiment: qHTS assay for small molecule antagonists of farnesoid X receptor signaling (AID 588526); further: on the % scale 0 is the no-effect control and ±100 the full control effect
Outline: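 Concentration-response titrations were fitted to the Hill equation for half-maximal inhibition and maximal response, with data normalised to 50 uM chenodeoxycholic acid and DMSO control wells. Cells: FXR-UAS-bla HEK293T, dialyzed FBS.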

[6] = molecular target: Glucocorticoid receptor (Homo sapiens) (UniProt P04150); experiment: qHTS assay for small molecule agonists of glucocorticoid receptor signaling (AID 588532; active means well fitted curve in the direction sought with a large enough effect in the signal ratio, with a control signal flat; the % refers to the signal ratio;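 further: 100% = dexamethasone at 0.1 µM and 0% = DMSO only wells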); conditions: HeLa MMTV-bla, beta-lactamase ratio, agonist, 18 h; activation: stronger effect = higher value, percent of dexamethasone control, DMSO zero
Outline: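 Titration series, up to 92 uM, applied to GRE-bla HeLa cells for 18 h at 37 C. Detection by CCF4 FRET substrate after 2 h at RT.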

[7] = molecular target: Glucocorticoid receptor (Homo sapiens) (UniProt P04150); experiment: qHTS assay for small molecule antagonists of glucocorticoid receptor signaling (AID 588533; active means well fitted inhibition curve with a large enough effect in the signal ratio, with a control signal flat, not every such curve was filed as active; the % refers to the signal ratio)
Outline: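 Antagonist-mode qHTS: compound titrations added to GRE-bla HeLa cells, then dexamethasone 2 nM final; 18 h, 37 C. CCF4 FRET fluorescence normalized to dexamethasone and DMSO; IC50 from Hill fit.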

[8] = molecular target: Peroxisome proliferator-activated receptor delta (Homo sapiens) (UniProt Q03181); experiment: qHTS assay for small molecule agonists of peroxisome proliferator-activated receptor delta signaling (AID 588534);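 further: 0% = DMSO basal wells and 100% = positive control agonist at 10 µM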
Outline: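 Agonist-mode qHTS; reporter cells, 5 hrs 37 C pre-incubation; compound titration, 18 hrs 37 C; CCF4 dye, 2 hrs RT; fluorescence read. EC50/efficacy via Hill fit.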

[9] = molecular target: Peroxisome proliferator-activated receptor gamma (Homo sapiens) (UniProt P37231); experiment: qHTS assay for small molecule agonists of peroxisome proliferator-activated receptor gamma signaling (AID 588536; active means well fitted curve in the direction sought with a large enough effect in the signal ratio, with a control signal flat, not every such curve was filed as active; the % refers to the signal ratio;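 further: 0% = DMSO basal wells and 100% = rosiglitazone at 2 µM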)
Outline: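 Beta-lactamase reporter read-out: CCF4 fluorescence (ex 405, em 460/530 nm) after 2 h at RT. HEK293 GeneBLAzer cells were treated for 16 h at 37 C. Hill fits gave EC50 and efficacy versus 2 uM rosiglitazone (100%) and DMSO (0%).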

[10] = molecular target: Vitamin D3 receptor (Homo sapiens) (UniProt P11473); experiment: qHTS assay for small molecule antagonists of vitamin D receptor signaling (AID 588541)
Outline: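 VDR-UAS-bla HEK293T cells (2000/well, 2% charcoal-stripped FBS) were treated with titrated compounds plus 1-alpha,25-dihydroxyvitamin D3 (50 nM or 3 nM final) for 16 h at 37 C. CCF4 beta-lactamase fluorescence was read; Hill fits gave IC50.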

[11] = molecular target: Vitamin D3 receptor (Homo sapiens) (UniProt P11473); experiment: qHTS assay for small molecule agonists of vitamin D receptor signaling (AID 588543);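 further: 0% = DMSO basal and 100% = reference agonist control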
Outline: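 β-lactamase reporter, VDR-UAS-bla HEK293T, agonist mode. Cells plated 5 h at 37 °C, compound titration 16 h at 37 °C, CCF4 dye 2 h RT, ratio 460/530 nm. Hill fit → EC50, efficacy vs 50 nM 1α,25-(OH)2D3.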

[12] = qHTS assay for small molecule agonists of retinoid X receptor alpha signaling (AID 588544); conditions: HEK293T RXRa-UAS-bla, beta-lactamase reporter, 18 h; 530 nm emission;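 on activation: 0% = DMSO basal wells and 100% = reference agonist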
[13] = molecular target: Retinoic acid receptor RXR-alpha (Homo sapiens) (UniProt P19793); experiment: as above
[14] = qHTS assay for small molecule antagonists of retinoid X receptor alpha signaling (AID 588546; active means well fitted inhibition curve with a large enough effect in the signal ratio, with a control signal flat, not every such curve was filed as active; the % refers to the signal ratio); conditions: HEK293T RXRa-UAS-bla, beta-lactamase ratio, antagonist mode; measured here: W530 green channel, cytotoxicity proxy
Outline: (§1)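 Beta-lactamase reporter inhibition, read as CCF4 fluorescence ratio (ex 405, em 460/530 nm) after 2 h at RT. HEK293T UAS-bla cells, 2500/well, were stimulated with 9-cis-RA at 500 or 100 nM final alongside test compound for 18 h at 37 C.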

[15] = molecular target: Retinoic acid receptor RXR-alpha (Homo sapiens) (UniProt P19793); experiment: as above; conditions: HEK293T RXRa-UAS-bla, beta-lactamase ratio, antagonist mode
Outline: as §1

[16] = molecular target: Thyroid hormone receptor beta (Homo sapiens) (UniProt P10828); experiment: qHTS assay for small molecule antagonists of thyroid hormone receptor beta signaling (AID 588547; active means well fitted inhibition curve with a large enough effect in the signal ratio, with a control signal flat, not every such curve was filed as active; the % refers to the signal ratio); conditions: TR-UAS-bla HEK293, beta-lactamase ratio, antagonist mode, 18 h
Outline: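 TR-UAS-bla GripTite HEK293 cells in 2% charcoal/dextran FBS medium were preincubated 4 h at 37 C, given compound (0.59 nM to 92 uM) plus 0.4 nM T3 (final) for 18 h, then CCF4 for 2 h at RT; Hill fit gave IC50.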

[17] = qHTS assay for small molecule agonists of the antioxidant response element (ARE) signaling pathway (AID 651741; active means well fitted activation curve with a large enough effect in the signal ratio; the % refers to the signal ratio; further: potency means the concentration at half of the fitted maximal effect; on activation: % of control where 0% means no effect)
Outline: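 Reporter: beta-lactamase under ARE, stably in HepG2. Exposure: 16 h, 37 C, compounds delivered in DMSO by pin tool after 5 h cell preincubation. Readout: FRET substrate fluorescence after 2 h at RT.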

[18] = qHTS assay for small molecule activators of the p53 signaling pathway (AID 651743; active means well fitted activation curve with a large enough effect in the signal ratio, not every such curve was filed as active; the % refers to the signal ratio; further: series mostly up to about 92 µM; % of control where 0% means no effect); conditions: HCT-116 p53RE-bla, beta-lactamase FRET ratio, 16 h; activation: stronger effect = higher value
Outline: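 Agonist-mode quantitative HTS in HCT-116 cells carrying a p53-response-element beta-lactamase reporter; 16 h compound treatment at 37 C, then FRET substrate loading for 2 h at room temperature and fluorescence read.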

[19] = qHTS assay for small molecule activators of the nuclear factor-kappa B (NF-kB) signaling pathway (AID 651749; active means well fitted activation curve with a large enough effect in the signal ratio; the % refers to the signal ratio; further: series mostly up to about 77 µM; % of control where 0% means no effect); conditions: NF-kB-bla ME-180 cells, beta-lactamase FRET ratio, 16 h; activation: stronger effect = higher value
Outline: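 Human ME-180 cervical cells with an NF-kB-bla construct; compounds added via 23 nL pin transfer, DMSO as vehicle; incubation 16 hr. Reporter activity measured by FRET disruption.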

[20] = qHTS assay for environmental chemicals that activate the Aryl hydrocarbon Receptor (AhR) signaling pathway (AID 651777; active means well fitted curve in the direction sought with a large enough effect; an effect the other way counts as inactive or inconclusive; further: % of control where 0% means no effect; nearly all actives have a fitted effect of over 15% in size); conditions: 1A2-DRE human hepatoma cells, luciferase, 24 h; activation: stronger effect = higher value
Outline: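 Stable CYP1A2 promoter/DRE-luciferase human hepatoma line treated 24 hr; One-Glo luminescence, 30 min RT.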

[21] = molecular target: Peroxisome proliferator-activated receptor alpha (Homo sapiens) (UniProt Q07869); experiment: qHTS assay for small molecule agonists of the peroxisome proliferator-activated receptor alpha (PPARalpha) signaling pathway (AID 651778; active means well fitted curve in the direction sought with a large enough effect; an effect the other way counts as inactive or inconclusive; further: % of control where 0% means no effect); conditions: PathHunter PPARalpha complementation, chemiluminescence, 6 h; max response: stronger effect = higher value
Outline: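 Cells plated at 2,000/well and held overnight at 37 C, 5% CO2, then compound added by pin tool for 6 hr; after PathHunter detection reagent and 60 min at room temperature, chemiluminescence from enzyme complementation was read.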

[22] = qHTS assay for small molecule agonists of the antioxidant response element (ARE) signaling pathway measured by Nrf2-dependant transcriptional activity (AID 720636; active means well fitted curve in the direction sought with a large enough effect in the repeat runs; an effect the other way counts as inactive or inconclusive;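 further: HepG2 cells with an ARE-driven luciferase reporter; % of control where 0% means no effect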)
Outline: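 Reporter gene assay, HepG2 ARE-luc: 16 hr compound, 37 C, 5% CO2; read-out luciferase luminescence.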

[23] = qHTS assay for cell viability of HEK293 cells (AID 743288; active means well fitted curve in the direction sought with a large enough effect; an effect the other way counts as inactive or inconclusive; further: on the % scale 0 is the no-effect control and ±100 the full control effect; nearly all actives have a fitted effect of over 50% in size); conditions: ATP luminescence (CellTiter-Glo), 18 h; max response: stronger effect = lower value
Outline: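 ATP luminescence (CellTiter-Glo) reports metabolically competent cell number after parental HEK293 cells, 2,000/well, were treated with DMSO-dissolved compounds for 18 h at 37 C; reagent incubation 30 min, room temperature.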

[24] = qHTS assay for cell viability of the p53RE-bla HCT-116 cell line (AID 743292; active means well fitted curve in the direction sought with a large enough effect; an effect the other way counts as inactive or inconclusive; further: on the % scale 0 is the no-effect control and ±100 the full control effect; nearly all actives have a fitted effect of over 55% in size)
Outline: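 Readout: CellTiter-Glo luminescence after 30 min RT. Treatment: compounds in DMSO, 16 h, 37 C. Cells: CellSensor p53RE-bla HCT-116, 4,000/well, preincubated 5 h.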

[25] = molecular target: Nuclear receptor subfamily 1 group I member 2 (Rattus norvegicus) (UniProt Q9R1A7); experiment: qHTS assay for small molecule activators of the rat pregnane X receptor (rPXR) signaling pathway (AID 651751; call rule not given here; further: 0% is about no effect); conditions: rPXR reporter cells, luciferase (One-Glo), 24 h
[26] = qHTS assay for small molecule activators of the human pregnane X receptor (PXR) signaling pathway (AID 720659; call rule not given here; further: 0% is about no effect)
[27] = molecular target: Bile acid receptor (Homo sapiens) (UniProt Q96RI1); experiment: qHTS assay for small molecule agonists of farnesoid X receptor signaling (AID 588527); conditions: HEK293T FXR-UAS-bla, beta-lactamase ratio, 16 h; activation: stronger effect = higher value;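 further: series mostly up to about 77 µM; 0% = vehicle basal and 100% = reference agonist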
Outline: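 Read-out: beta-lactamase reporter fluorescence with CCF4 substrate in GeneBLAzer FXR-UAS-bla HEK293T cells, after 16 h compound exposure at 37 C. Response scaled between DMSO basal (0%) and chenodeoxycholic acid at 100 uM (100%).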

[28] = qHTS assay for small molecule antagonists of peroxisome proliferator-activated receptor delta signaling (AID 588535; active means well fitted inhibition curve with a large enough effect in the signal ratio, with a control signal flat, not every such curve was filed as active; the % refers to the signal ratio;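 on max response: cells co-treated with a PPAR-delta agonist as stimulator during compound exposure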); conditions: HEK293T PPARd-UAS-bla, beta-lactamase FRET ratio, 18 h; 460 nm channel
Outline: (§2)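 Inhibition of PPAR-delta response element-driven beta-lactamase expression is measured in HEK293T cells exposed to a compound titration series for 18 hrs at 37 C. Half-maximal inhibition comes from Hill equation fitting.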

[29] = molecular target: Peroxisome proliferator-activated receptor delta (Homo sapiens) (UniProt Q03181); experiment: as above
Outline: as §2

[30] = molecular target: Peroxisome proliferator-activated receptor gamma (Homo sapiens) (UniProt P37231); experiment: qHTS assay for small molecule antagonists of peroxisome proliferator-activated receptor gamma signaling (AID 588537; active means well fitted inhibition curve with a large enough effect in the signal ratio, with a control signal flat, not every such curve was filed as active; the % refers to the signal ratio;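 further: reporter cells co-stimulated with 50 nM rosiglitazone agonist during compound treatment; % of control where 0% means no effect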)
Outline: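 Compounds are tested as concentration series for inhibition of rosiglitazone-driven (50 nM) reporter expression in GeneBLAzer PPAR-gamma-UAS-bla HEK293 cells. After 16 h at 37 C, CCF4 substrate is added for 2 h at room temperature and blue/green fluorescence is measured.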

[31] = molecular target: Thyroid hormone receptor beta (Homo sapiens) (UniProt P10828); experiment: qHTS assay for small molecule agonists of thyroid hormone receptor beta signaling (AID 588545)
Outline: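 In this cell-based screen, titrated compounds act on HEK 293 cells held in medium with 2% charcoal/dextran FBS, NEAA and pyruvate for 18 hrs at 37 C. Responses are expressed relative to T3 (10 nM) as 100% and basal DMSO as 0%.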

[32] = qHTS assay for small molecule agonists of the antioxidant response element (ARE) signaling pathway measured by Nrf2-dependant transcriptional activity - cell viability counter screen (AID 720653; active means well fitted curve in the direction sought with a large enough effect in the repeat runs; an effect the other way counts as inactive or inconclusive; further: on the % scale 0 is the no-effect control and ±100 the full control effect); conditions: ARE-bla HepG2 viability, CellTiter-Glo ATP luminescence, 16 h; max response: stronger effect = lower value
Outline: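 ARE-bla HepG2 cells (2,000/well) rested 5 hrs at 37C/5% CO2, then exposed to compounds in DMSO for 16 hrs. Viability was read in the same wells as intracellular ATP by luminescence, 30 min at room temperature after reagent addition.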

Sequence of Thyroid hormone receptor beta (Homo sapiens) (P10828 whole entry, looked up): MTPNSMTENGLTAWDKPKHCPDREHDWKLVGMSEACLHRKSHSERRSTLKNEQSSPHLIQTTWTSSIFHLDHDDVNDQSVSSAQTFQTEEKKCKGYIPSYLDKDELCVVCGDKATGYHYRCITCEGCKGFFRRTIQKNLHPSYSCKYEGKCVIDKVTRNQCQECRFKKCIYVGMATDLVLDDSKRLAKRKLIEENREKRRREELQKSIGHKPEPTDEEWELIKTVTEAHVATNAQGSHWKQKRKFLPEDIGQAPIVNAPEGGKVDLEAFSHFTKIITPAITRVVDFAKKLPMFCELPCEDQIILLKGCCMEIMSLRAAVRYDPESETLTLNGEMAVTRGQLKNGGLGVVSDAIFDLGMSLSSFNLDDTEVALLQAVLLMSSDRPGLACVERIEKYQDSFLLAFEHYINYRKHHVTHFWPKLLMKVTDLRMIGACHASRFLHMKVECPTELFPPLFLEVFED
Sequence of Bile acid receptor (Homo sapiens) (Q96RI1 whole entry, looked up): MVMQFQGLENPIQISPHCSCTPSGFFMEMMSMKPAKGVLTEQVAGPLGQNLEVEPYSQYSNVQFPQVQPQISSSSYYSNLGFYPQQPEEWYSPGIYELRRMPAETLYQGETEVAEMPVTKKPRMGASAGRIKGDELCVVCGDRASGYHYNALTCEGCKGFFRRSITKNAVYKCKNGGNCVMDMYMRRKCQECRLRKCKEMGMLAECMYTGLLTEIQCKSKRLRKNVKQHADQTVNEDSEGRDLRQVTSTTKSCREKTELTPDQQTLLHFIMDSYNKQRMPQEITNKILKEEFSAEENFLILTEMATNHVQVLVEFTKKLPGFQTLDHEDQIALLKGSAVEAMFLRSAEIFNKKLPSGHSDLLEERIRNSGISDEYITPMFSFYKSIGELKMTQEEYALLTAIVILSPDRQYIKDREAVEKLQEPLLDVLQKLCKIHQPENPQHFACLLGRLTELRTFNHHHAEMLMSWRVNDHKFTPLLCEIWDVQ
Sequence of Peroxisome proliferator-activated receptor gamma (Homo sapiens) (P37231 whole entry, looked up): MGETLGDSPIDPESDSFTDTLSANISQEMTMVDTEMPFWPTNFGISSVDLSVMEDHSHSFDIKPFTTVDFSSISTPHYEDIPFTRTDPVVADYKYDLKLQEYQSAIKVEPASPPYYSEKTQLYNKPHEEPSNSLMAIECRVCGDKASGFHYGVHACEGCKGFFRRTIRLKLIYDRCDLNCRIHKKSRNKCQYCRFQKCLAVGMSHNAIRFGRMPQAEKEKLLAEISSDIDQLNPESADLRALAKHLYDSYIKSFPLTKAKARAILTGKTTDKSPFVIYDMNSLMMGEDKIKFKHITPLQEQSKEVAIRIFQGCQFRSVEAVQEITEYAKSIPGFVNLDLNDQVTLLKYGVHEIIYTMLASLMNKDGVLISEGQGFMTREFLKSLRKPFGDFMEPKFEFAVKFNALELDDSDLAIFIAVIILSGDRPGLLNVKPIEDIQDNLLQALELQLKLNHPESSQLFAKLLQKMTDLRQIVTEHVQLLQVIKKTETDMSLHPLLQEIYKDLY
Sequence of Glucocorticoid receptor (Homo sapiens) (P04150 whole entry, looked up): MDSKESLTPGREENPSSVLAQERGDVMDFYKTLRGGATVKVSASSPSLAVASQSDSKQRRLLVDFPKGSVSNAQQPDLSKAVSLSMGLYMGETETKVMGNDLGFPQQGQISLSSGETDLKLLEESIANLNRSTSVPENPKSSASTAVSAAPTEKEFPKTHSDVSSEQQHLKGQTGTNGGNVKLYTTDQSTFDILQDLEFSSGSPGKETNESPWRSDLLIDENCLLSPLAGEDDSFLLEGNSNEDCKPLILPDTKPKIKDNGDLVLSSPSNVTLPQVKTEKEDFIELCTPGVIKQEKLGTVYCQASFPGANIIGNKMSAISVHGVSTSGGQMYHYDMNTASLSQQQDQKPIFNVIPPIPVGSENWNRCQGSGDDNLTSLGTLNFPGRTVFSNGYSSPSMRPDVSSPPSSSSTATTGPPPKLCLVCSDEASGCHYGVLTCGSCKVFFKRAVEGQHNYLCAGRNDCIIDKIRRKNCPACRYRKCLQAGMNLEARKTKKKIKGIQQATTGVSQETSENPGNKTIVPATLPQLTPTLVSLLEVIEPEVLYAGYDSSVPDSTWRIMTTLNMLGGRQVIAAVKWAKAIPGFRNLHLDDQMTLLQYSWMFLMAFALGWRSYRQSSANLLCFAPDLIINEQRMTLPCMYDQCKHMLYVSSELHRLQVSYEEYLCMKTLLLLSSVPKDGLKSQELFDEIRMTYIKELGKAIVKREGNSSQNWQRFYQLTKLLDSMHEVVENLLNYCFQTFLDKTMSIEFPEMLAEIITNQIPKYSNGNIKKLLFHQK
Sequence of Retinoic acid receptor RXR-alpha (Homo sapiens) (P19793 whole entry, looked up): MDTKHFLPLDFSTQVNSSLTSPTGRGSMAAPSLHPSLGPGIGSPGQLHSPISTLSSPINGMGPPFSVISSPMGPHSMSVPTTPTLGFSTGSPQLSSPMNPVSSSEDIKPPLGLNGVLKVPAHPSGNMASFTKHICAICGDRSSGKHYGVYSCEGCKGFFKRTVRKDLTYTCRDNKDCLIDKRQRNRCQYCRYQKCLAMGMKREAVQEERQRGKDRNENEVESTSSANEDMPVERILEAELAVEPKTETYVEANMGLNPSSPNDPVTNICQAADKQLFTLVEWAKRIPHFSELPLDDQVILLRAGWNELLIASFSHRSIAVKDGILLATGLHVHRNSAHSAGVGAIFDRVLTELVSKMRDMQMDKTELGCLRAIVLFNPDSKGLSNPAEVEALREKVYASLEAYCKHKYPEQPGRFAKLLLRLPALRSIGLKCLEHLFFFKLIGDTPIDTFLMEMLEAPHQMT
Sequence of Peroxisome proliferator-activated receptor delta (Homo sapiens) (Q03181 whole entry, looked up): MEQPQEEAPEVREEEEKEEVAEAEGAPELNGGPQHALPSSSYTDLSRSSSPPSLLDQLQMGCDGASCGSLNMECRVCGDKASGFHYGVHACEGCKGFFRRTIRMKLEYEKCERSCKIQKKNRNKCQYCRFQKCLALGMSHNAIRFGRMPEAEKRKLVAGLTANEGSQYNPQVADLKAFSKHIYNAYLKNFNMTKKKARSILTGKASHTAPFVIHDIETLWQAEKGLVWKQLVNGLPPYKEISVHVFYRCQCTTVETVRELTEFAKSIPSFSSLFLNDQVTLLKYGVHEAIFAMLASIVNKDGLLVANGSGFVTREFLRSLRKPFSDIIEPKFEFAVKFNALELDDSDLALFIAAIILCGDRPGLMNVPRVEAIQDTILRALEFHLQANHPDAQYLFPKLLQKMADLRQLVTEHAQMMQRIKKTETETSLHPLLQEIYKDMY
Sequence of Estrogen receptor (Homo sapiens) (P03372 whole entry, looked up): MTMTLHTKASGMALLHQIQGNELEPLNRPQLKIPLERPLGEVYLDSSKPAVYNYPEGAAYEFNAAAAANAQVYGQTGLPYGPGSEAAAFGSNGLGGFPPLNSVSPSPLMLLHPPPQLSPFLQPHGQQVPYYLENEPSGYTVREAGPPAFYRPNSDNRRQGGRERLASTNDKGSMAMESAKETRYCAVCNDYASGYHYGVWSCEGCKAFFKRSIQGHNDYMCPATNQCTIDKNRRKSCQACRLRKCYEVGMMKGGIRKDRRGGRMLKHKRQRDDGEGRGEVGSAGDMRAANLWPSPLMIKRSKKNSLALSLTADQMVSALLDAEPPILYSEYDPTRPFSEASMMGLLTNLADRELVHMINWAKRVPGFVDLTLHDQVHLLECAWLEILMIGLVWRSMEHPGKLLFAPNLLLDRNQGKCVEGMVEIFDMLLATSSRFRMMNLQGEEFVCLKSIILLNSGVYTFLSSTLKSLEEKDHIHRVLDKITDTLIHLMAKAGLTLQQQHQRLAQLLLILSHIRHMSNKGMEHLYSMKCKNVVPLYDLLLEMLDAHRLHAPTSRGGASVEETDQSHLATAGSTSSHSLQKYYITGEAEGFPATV
Sequence of Androgen receptor (Homo sapiens) (P10275 whole entry, looked up): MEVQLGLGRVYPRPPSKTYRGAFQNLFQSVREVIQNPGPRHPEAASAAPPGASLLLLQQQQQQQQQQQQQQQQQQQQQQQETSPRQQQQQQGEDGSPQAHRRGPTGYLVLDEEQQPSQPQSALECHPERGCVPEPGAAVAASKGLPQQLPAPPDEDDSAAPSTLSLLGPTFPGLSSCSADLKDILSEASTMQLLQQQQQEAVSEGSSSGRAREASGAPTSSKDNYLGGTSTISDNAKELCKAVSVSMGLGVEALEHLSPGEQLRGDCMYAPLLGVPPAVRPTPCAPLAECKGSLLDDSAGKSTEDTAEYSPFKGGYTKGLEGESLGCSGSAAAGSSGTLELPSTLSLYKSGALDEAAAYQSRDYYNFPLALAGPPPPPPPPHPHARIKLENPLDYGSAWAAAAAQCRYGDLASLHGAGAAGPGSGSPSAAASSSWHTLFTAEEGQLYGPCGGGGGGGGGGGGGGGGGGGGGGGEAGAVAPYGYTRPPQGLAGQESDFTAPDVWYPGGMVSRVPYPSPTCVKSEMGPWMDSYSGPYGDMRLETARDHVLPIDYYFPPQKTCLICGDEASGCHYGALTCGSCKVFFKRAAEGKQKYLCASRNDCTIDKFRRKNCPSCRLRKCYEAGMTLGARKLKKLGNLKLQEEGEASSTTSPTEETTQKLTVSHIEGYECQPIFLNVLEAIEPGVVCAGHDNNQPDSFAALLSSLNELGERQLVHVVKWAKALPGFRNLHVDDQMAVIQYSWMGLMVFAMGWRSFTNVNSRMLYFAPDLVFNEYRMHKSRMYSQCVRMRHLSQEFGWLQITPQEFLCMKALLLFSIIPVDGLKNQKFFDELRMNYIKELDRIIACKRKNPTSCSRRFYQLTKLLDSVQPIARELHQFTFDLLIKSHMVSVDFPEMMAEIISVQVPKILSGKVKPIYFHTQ

CNC(=O)Oc1cccc2c1OC(C)(C)C2O (centres undefined)
-10.1%: max response [12]
inactive: Potency [1] | Potency [2] | activation [3] 3.8% | Potency [4] | Potency [5] | activation [6] 12.4% | Potency [7] | outcome [8] | Potency [9] | Potency [10] | outcome [11] | Potency [13] | max response [15] -10.3% | activity change % (negative = inhibition) [16] 7.05% | activation [18] -0.021% | activation [19] 0.725% | activation [20] 0.301% | max response [21] -1.14% | Potency [22] | max response [23] -0.251% | Potency [24] | max response [25] -0.827% | outcome [26]
active: Potency [17] 54.5 µM
-12.4%: max response [14]

CCCCC(CC)C(=O)Cl (centres undefined)
inactive: Potency [1] | Potency [2] | Potency [5] | activation [27] -2.28% | activation [6] -0.757% | Potency [7] | outcome [8] | Potency [29] | Potency [9] | Potency [30] | Potency [13] | Potency [31] | max response [15] 2.12% | activity change % (negative = inhibition) [16] 0.279% | Potency [17] | activation [18] -0.76% | activation [19] -0.95% | activation [20] 0.633% | max response [21] -0.947% | Potency [22] | max response [32] -2.12% | max response [23] -4.59% | Potency [24] | max response [25] -0.98% | outcome [26]
-20.2%: max response [12]
9%: max response [28]
-9.74%: max response [14]
